D3 ag: activates the human D3 dopamine receptor; P35462; D3R DiscoveRx beta-arrestin cells, luminescence, 90 min; max activation, %; actives 0.58% (n = 410,000); AID 652048; in the data active = max activation above about 30%
Target sequence (P35462 whole entry, looked up): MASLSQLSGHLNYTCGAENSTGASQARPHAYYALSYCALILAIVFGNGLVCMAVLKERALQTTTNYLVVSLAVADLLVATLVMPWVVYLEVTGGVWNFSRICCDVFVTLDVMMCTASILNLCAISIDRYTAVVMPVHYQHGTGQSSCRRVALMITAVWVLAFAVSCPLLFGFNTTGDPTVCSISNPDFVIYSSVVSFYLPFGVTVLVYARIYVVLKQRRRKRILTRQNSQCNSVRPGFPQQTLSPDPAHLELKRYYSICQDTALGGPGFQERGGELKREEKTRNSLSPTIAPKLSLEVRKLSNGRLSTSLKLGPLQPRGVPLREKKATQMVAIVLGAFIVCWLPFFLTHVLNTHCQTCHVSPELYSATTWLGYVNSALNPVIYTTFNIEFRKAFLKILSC
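Agonist mode: compounds and dopamine controls were applied to plated cells for 90 min at 37 degrees C after an overnight attachment at 1500 cells/well. Luminescent read-out followed 30 - 60 minutes at room temperature with DiscoveRx detection reagent.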
BCR signal inh: chronic active BCR signaling inhibition. AID 493014. ABC-DLBCL IkBa-CBG/CBR reporter, luminescence ratio, 4 h. Potency, µM (doses to about 46.1 µM), hits mostly inhibitors. actives 0.05% (n = 340,000); active = well fitted inhibition curve with a large enough effect in the signal ratio, with a control signal flat, not every such curve was filed as active; inconclusive = small, poorly fitted or top-dose-only effect, or effect the other way, or a change in a side signal; the % refers to the signal ratio
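TMD8 human ABC-DLBCL cells with doxycycline-inducible IκBα–green luciferase fusion and unfused red luciferase, in 0.5% FBS medium; compounds up to 46 uM, 4 h at 37C. Green/red luminescence ratio, filter-overlap corrected, fitted to concentration-response curves.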
D1 potentiator: enhances dopamine response at the human D1 receptor; HEK293 TREx D1 cells, calcium flux, dopamine EC20 potentiation; P21728; AID 504651; actives 0.036% (n = 360,000); potentiation, % at 10 µM; in the data active = potentiation above about 30%
DRD3 antagonist: antagonists of human D3 dopamine receptor. P35462. D3R cells, DiscoveRx beta-arrestin luminescence, antagonist mode; stronger effect = lower value. max response, negative = inhibition, %. actives 2.5% (n = 360,000). AID 652054; in the data active = max response below about -50%; inconclusive = no clear call, values can overlap the other calls
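Cells plated overnight at 1500 cells/well, then exposed to library compounds with dopamine controls for 90 minutes at 37 degrees C. DiscoveRx reagent added for 30–60 minutes at room temperature; luminescence read, quantitative HTS format.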
D1 antagonist: human D1 dopamine receptor antagonism | P21728 | HEK293 TREx D1 cells, calcium flux, dopamine EC80; stronger effect = lower value | activity change, negative = inhibition, % at 10 µM | actives 3.2% (n = 360,000); in the data active = activity change below about -30%
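Tetracycline-induced HEK293 T-REx cells with force-coupled D1 receptor were loaded with a no-wash calcium dye. Compound was added after a 10 s baseline and read kinetically for 180 s; EC80 dopamine was then added and calcium flux followed another 180 s.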
D1 ag: activates the human D1 dopamine receptor; HEK293 T-REx D1 cells, calcium flux, agonist mode; activation, % at 2 µM; actives 1% (n = 360,000); AID 504660; in the data active = activation above about 30%
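Inducible HEK293 T-REx D1 cells, force-coupled to calcium signalling, were plated at 4000 cells/well with tetracycline and held overnight at 30 C. After no-wash calcium dye loading, compound-evoked calcium rise over 180 s flagged agonists.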
Large screens that a line does not name were inactive; ! = not active in a repeat. Most compounds without a hit are left out; they make up all but 6% or so of the library.

CCOC(=O)c1c(C)c2c(=O)[nH]cnc2n1-c1ccccc1	BCR signal inh inconclusive
O=[N+]([O-])c1cccc(COc2cccc(CN3CCOCC3)c2)c1	DRD3 antagonist -65 (no result: BCR signal inh, D1 potentiator, D1 antagonist, D1 ag)
Cc1ccc(Cl)cc1NC(=O)Nc1cccs1	D1 antagonist -63
CCOC(=O)c1ccc(NC(=O)C(CC)Sc2nc3ccncc3[nH]2)cc1 (stereo not given)	D1 ag 53.1 (no result: BCR signal inh, DRD3 antagonist)
COC(=O)c1ccc2cc(C)cc(C)c2n1	none (no result: BCR signal inh, D1 potentiator, D1 antagonist, D1 ag)
O=c1oc2c3c4c(cc2c(C(F)(F)F)c1CCN1CCOCC1)CCCN4CCC3	D1 ag 178
COc1ccccc1NS(=O)(=O)c1cc(C(=O)NC2CCN(Cc3ccccc3)CC2)ccc1C	DRD3 antagonist -92.0 (no result: BCR signal inh, D1 potentiator, D1 antagonist, D1 ag)
CCC(C(=O)N(C)Cc1ccccc1)n1nc(C)c2sc3ccccc3c2c1=O (stereo not given)	none (no result: BCR signal inh, DRD3 antagonist)
COC(=O)C(Cc1c[nH]c2ccccc12)NC(=O)CNC(C)=O (stereo not given)	DRD3 antagonist -53
CCCS(=O)(=O)N1CCCC(C(=O)c2cccc(Cl)c2)C1 (stereo not given)	BCR signal inh inconclusive, DRD3 antagonist -68
C=CCNC(=S)N/N=C(\C)c1ccccn1	BCR signal inh inconclusive, DRD3 antagonist -90
COc1ccc(OC)c(NC(=O)Cn2nc3c(cc2=O)CCCC3)c1	none (no result: BCR signal inh, DRD3 antagonist)
Cc1ccc(Cn2c(C)c3cnn(CC(=O)O)c(=O)c3c2C)cc1	none (no result: BCR signal inh, DRD3 antagonist)
O=C(CCS(=O)(=O)c1cccc2nsnc12)Nc1ccc(F)cc1	none (no result: BCR signal inh, DRD3 antagonist)
CCOC(=O)c1ccc(NC(=O)C2Cc3ccccc3C(=O)O2)cc1 (stereo not given)	none (no result: BCR signal inh, DRD3 antagonist)
CC(=O)Nc1cccc(C(=O)/C=C/c2ccc(N(C)C)cc2)c1	BCR signal inh inconclusive, D1 ag 401
Cc1ccc(C)c(NC(=O)CCC(=O)NNC(=O)COc2cc(C)ccc2C)c1	D1 antagonist -38
Cc1cn2c(=O)cc(COC(=O)COc3ccccc3C)nc2s1	D1 antagonist -30 (no result: BCR signal inh, DRD3 antagonist)
O=C(CN1CCN(S(=O)(=O)N2CCCCC2)CC1)Nc1cc(Cl)cc(Cl)c1	none
O=C(COc1ccccc1F)NC1CCN(Cc2ccccc2)CC1	BCR signal inh inconclusive, DRD3 antagonist -65
CN(C)c1ccc(C(CNS(=O)(=O)c2ccc(F)cc2)N2CCOCC2)cc1 (stereo not given)	none (no result: BCR signal inh, DRD3 antagonist)
CCCCCCOC(=O)C(C#N)c1nc2ccccc2nc1N1CCN(CC)CC1 (stereo not given)	DRD3 antagonist -59
CCc1ccc(NC(=O)C(=O)NCCc2csc(-c3ccc(C(F)(F)F)cc3)n2)cc1	none (no result: BCR signal inh, DRD3 antagonist)
CCOC(=O)Cn1nc(C)n(-c2ccc(Br)cc2)c1=O	D1 antagonist -47.6
O=C(NC(=S)Nn1cnnc1)c1ccccc1Cl	none
c1ccc(COc2ncnc3c2ncn3CCCNC2CCN(Cc3ccccc3)CC2)cc1	none (no result: BCR signal inh, D1 potentiator, D1 antagonist, D1 ag)
NS(=O)(=O)c1ccc(N=Nc2ccc(O)c3ncccc23)cc1	BCR signal inh inconclusive, DRD3 antagonist inconclusive
COc1ccc(-c2noc(CCC(=O)N3CCN(c4cccc(Cl)c4)CC3)n2)cc1	none (no result: D1 potentiator, D1 antagonist, D1 ag)
Cc1ccc(C)n1-n1cnc2sc3c(c2c1=O)CCC3	D1 antagonist -33
CCOC(=O)c1sc(NC(=O)CSc2n[nH]c(-c3ccncc3)n2)c(C#N)c1C	none (no result: D1 antagonist)
Cc1cc(SCC(=O)NCc2ccc(Cl)cc2)nc(=O)[nH]1	none (no result: DRD3 antagonist, D1 antagonist)
COc1cc2c(cc1OC)CN(Cc1ccc(C)cc1)CC2	DRD3 antagonist -80
CCOc1ccc(C(=O)NCCC(=O)N2CCC3(CC2)NCCc2[nH]cnc23)cc1OCC	D1 antagonist -63
COc1ccc(NC(=O)COc2ccc(C)nc2[N+](=O)[O-])cc1S(N)(=O)=O	D1 antagonist -40
Cc1ccc(NC(=O)c2ccc3c(c2)NC(=O)c2ccccc2S3)c(Cl)c1	none (no result: BCR signal inh, DRD3 antagonist)
CCOC(=O)CN=C1CC(C)(C)CC2=C1Sc1ncnc(N(C)C)c1N2	BCR signal inh inconclusive, D1 antagonist -42
O=C1CCC(C2CCc3cc(O)ccc3C2)C1 (stereo not given)	none (no result: BCR signal inh, D1 potentiator, D1 antagonist, D1 ag)
Cc1ccc(CN2CCN(/N=C/c3cccs3)CC2)cc1	DRD3 antagonist -59
COc1cccc(CNCCSc2nnnn2C)c1	none
CN(CCN1CCOCC1)C(=O)C1CCC(=O)N(Cc2ccc(Cl)cc2)C1 (stereo not given)	none (no result: BCR signal inh, D1 potentiator, D1 antagonist, D1 ag)
O=C1C=C(NCc2ccc(Cl)cc2)CC(c2ccco2)C1 (stereo not given)	none
CCCCCSc1nncc(=O)[nH]1	none
Cc1ccc2nc(N(CCCN(C)C)C(=O)c3ccc(Br)s3)sc2c1	BCR signal inh inconclusive, DRD3 antagonist -53, D1 ag 41!
N#CC(NC(=O)OCc1ccccc1)c1ccccc1 (stereo not given)	DRD3 antagonist -54
COCC(=O)NC1CC2CCCC(C1)N2Cc1ccccc1 (stereo not given)	DRD3 antagonist -77
Cn1nnnc1SCCCNCc1ccccc1OCc1ccccc1Cl	D1 antagonist -46.0, D1 ag 119.3 (no result: BCR signal inh, DRD3 antagonist)
C=C[C@]1(C)C[C@@H](OC(=O)CO)[C@]2(C)[C@H](C)CC[C@]3(CCC(=O)[C@H]32)[C@@H](C)[C@@H]1O	none (no result: BCR signal inh, D1 potentiator, DRD3 antagonist, D1 antagonist, D1 ag)
COCCNC(=O)C1CCN(Cc2cccc(OCc3ccccc3)c2)CC1	none
Cc1cc(C)c2c(=O)n(CC(=O)Nc3ccc(Cl)cc3)sc2n1	BCR signal inh inconclusive, DRD3 antagonist inconclusive, D1 antagonist -39.0
O=C(Cn1c(=O)n2nc(-c3ccccc3)nc2c2ccccc21)Nc1ccccc1C(F)(F)F	none (no result: BCR signal inh, DRD3 antagonist)
Cc1nn(-c2ccccc2)c2nc(=O)n(-c3ccccc3)cc12	DRD3 antagonist -65
COc1ccc([N+](=O)[O-])cc1NC(=O)CC(c1ccccc1)c1ccccc1	BCR signal inh inconclusive
CCCCn1cc(S(=O)(=O)c2ccc(C)cc2)c(=O)c2cc(F)c(N3CCCCC3)cc21	D1 ag 71 (no result: BCR signal inh, DRD3 antagonist)
COc1ccc(S(N)(=O)=O)cc1C(=O)OCCCOC(=O)c1cc(S(N)(=O)=O)ccc1OC	BCR signal inh inconclusive
Cc1cccn2c(=O)c(C(=O)NCCc3ccccc3)c(O)nc12	none (no result: BCR signal inh, DRD3 antagonist)
